# Source: PubChem BioAssay AID1063 (University of Pittsburgh Molecular Library Screening Center, 2008)
# Hit rate of the full screen: of about 200,000 compounds, about 18,000 (9%) were called active. What follows is part of a selection rich in actives, with near analogues and random picks from the rest. Unmarked numbers belong to inactive results. No stated cut-off is given here; in the data, active means inhibition above about 50%; inactive means the rest.
# Assay: antileishmanial activity against promastigotes – primary screen (AID 1063);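 further: promastigotes grown with compound for 44 hours at 28 °C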
# Conditions: Leishmania major promastigotes, resazurin fluorescence viability; at 10 µM; active compounds read high
row,SMILES,inhibition
1,CCCCCCCCCCOC(=O)C[N+](C)(C)CC1CCCCC1O (configuration not stated),-3.34%
2,CCC(=O)c1ccc(OCC(O)Cn2nc(C)c(C(C)=O)c2C)cc1 (configuration not stated),-1.66%
3,COc1ccccc1OCCNC(=O)c1cc([N+](=O)[O-])cc([N+](=O)[O-])c1,93.5% (active)
4,CN(C)/C=C(/C(=O)c1ccccc1Cl)S(C)(=O)=O,3.15%
5,CCOc1ccc(NC(=O)NNC(=O)c2ccc(Cl)cc2Cl)cc1,-5.16%
6,Cc1ccc(-c2csc(N(Cc3ccco3)C(=O)c3cccs3)n2)cc1,100% (active)
7,Nc1cc(C(F)(F)F)ccc1N1CCOCC1,0.97%
8,COc1ccc(NC(=O)CCN2CCCC2)c(OC)c1,-0.8%
9,CCn1c(N)c(Br)c(=O)[nH]c1=O,-8.78%
10,CN(CCc1cnn(C)c1)Cc1cn(C)nc1-c1ccccc1F,-3.32%
11,COc1cccc(CNC(=O)CCC2CCCN(C(=O)c3cc(C)[nH]n3)C2)c1 (configuration not stated),-7.13%
12,CCOC(=O)/C(=N\Nc1ccccc1[N+](=O)[O-])c1csc(Nc2ccccc2)n1,15.4%
13,CCN1CN(Cc2ccccc2)CNC1=S,-5.52%
14,CC(Nc1nc(N2CCN(CCO)CC2)nc2ccccc12)c1ccccc1 (configuration not stated),16.7%
15,CCOC(=O)N1CCN(C(=O)C2CCN(Cc3ccc(OC)cc3OC)CC2)CC1,53.4% (active)
16,Cc1csc(NC(=O)CSc2ccc(-c3ccc(F)cc3)nn2)n1,7.99%
17,O=C(N/N=C/c1ccc(OCc2ccccc2)cc1)c1ccc(O)cc1,12.5%
18,CN(C(=O)CSc1nncc2ccccc12)C1CCCCC1,0.99%
19,COc1ccc(C(=O)N/N=c2\oc3ccccc3cc2C(N)=O)cc1,10.2%
20,O=C(Nc1nc2cc3c(cc2s1)OCCO3)c1cccc(S(=O)(=O)N2CCOCC2)c1,99.1% (active)
21,O=C(NCc1cccnc1)c1cn(-c2ccccc2)nc1-c1cccs1,1.01%
22,COc1cc(NS(=O)(=O)c2ccccc2)ccc1-n1nc(C)cc1C,-5.46%
23,CN1CCN(c2ccc(NC(=O)COc3ccc(Cl)cc3Cl)cc2)CC1,98.7% (active)
24,Cc1cc(C)cc(NC(=O)N2CCCCCCC2)c1,9.55%

row,SMILES,inhibition
1,Cc1c(NC(=O)CCC2CCCCC2)cc(C(=O)N2CCOCC2)cc1[N+](=O)[O-],-3.89%
2,COc1ccc(OC)c2[nH]c(=O)c(CCNC(=O)C(=O)c3c[nH]c4ccccc34)cc12,-6.77%
3,O=C(Cc1ccc(F)cc1)N/N=C/c1ccc2c(c1)OCO2,-2.74%
4,CC(C)(C)NC(=O)c1cccc(NC(=O)Cc2ccc(Br)cc2)c1,94.5% (active)
5,O=c1[nH]n2c(-c3ccccc3)nc(O)c2c2ccccc12,-6.91%
6,O=Cc1cn(Cc2ccccc2)nc1-c1cccnc1,-1.93%
7,O=C(NCCc1ccc(F)cc1)c1n[nH]c2ccccc12,3.08%
8,Cc1nc(N2CCOCC2)sc1C(=O)NN,7.46%
9,C(=N/Nc1cc(N2CCOCC2)nc(N2CCOCC2)n1)/c1ccccc1,-1.17%
10,OCCC1CN(Cc2ccc(Oc3ncccn3)cc2)CCN1CCc1ccccc1 (configuration not stated),59.6% (active)
11,N#Cc1c(-c2ccc(F)cc2)nc(-c2ccccc2)[nH]c1=O,3.06%
12,CCn1c(COc2ccccc2)nnc1SCC(=O)Nc1ccc2c(c1)OCCO2,-3.59%
13,O=C(Nc1cccc([N+](=O)[O-])c1)Nc1ccc(Cl)cn1,-0.05%
14,Cc1cccc(NC(=O)c2cc([N+](=O)[O-])ccc2N2CCN(C)CC2)c1,-0.64%
15,CC(C)OC(=O)CN1CCN(c2ccc(Cl)cc2)CC1,-1.87%
16,Cc1ccc(/C=N\n2c(-c3ccccc3)n[nH]c2=S)s1,0.81%
17,CC(=O)c1cc(C#N)c(SCC(=O)Nc2nccs2)nc1C,1.83%
18,Nc1nc2n(n1)C(c1ccco1)CC(c1ccc(Cl)c(Cl)c1)N2 (configuration not stated),-1.56%
19,O=C(c1c(Cl)nc2sccn12)N1CCCc2ccccc21,-2.07%
20,O=C(CSc1nc2ccccc2[nH]1)c1cccs1,8.11%
21,Cc1ccc(NC(=S)N/N=C2/CCCc3c(C)cc(C)cc32)cc1,-7.12%
22,Cc1c(-c2nn(C)c(=O)c3ccccc23)oc2ccc(F)cc2c1=O,94.9% (active)
23,CCOc1ccc2nc(NC(=O)c3cc([N+](=O)[O-])ccc3N3CCOCC3)sc2c1,96% (active)
